The values below come from PubChem BioAssay AID1508600 (Functional Genomics Laboratory (NCATS/FGL), 2020).

Out of some 53,000 sequences screened, about 3,700 (7%) were called active. The entries come from a sample that favours actives as a whole. Values without a mark were called inactive.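 How the source made its calls: active means gene knockdowns whose robust z-score for IL-1 alpha signal is at least 2 or at most -2, so actives lie on both sides; inactive means the rest.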

The nature of the test: Components of the Cytosolic LPS Sensing Pathway: Gene Identification via Genome-wide siRNA Screen.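 Further: robust z of the log signal after scaling to non-targeting control siRNA wells of the plate.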 The note with it: RAW264.7 macrophages, IL-1a HTRF, actives lie on both sides, screened at 100 nM (by protocol), cells primed 5 h with Pam3CSK4 first. The procedure, abridged: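 Three distinct siRNAs per gene were tested singly at 100 nM in RAW264.7 macrophages. Following Pam3CSK4 priming and 24 hour LipidA transfection, IL-1a secretion was read by HTRF.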
In general terms: Time-resolved FRET reads energy transfer from a long-lived donor to a nearby acceptor.
GGAUAAUAGGAACAAUCUGTT against Sval1: the z-score was 0.207.
Under GGAGAAGAGAUCCCUGAACTT against Neurod2 stands -0.491.
Under GAGUUCCAGUUUAUCCCUUTT against Klra1 stands -2.06 (active).
With UGUCAGUGCAGAAUAGCACTT against Olfr658 the figure was -1.17.
With GCCAGUAUUAGCCUAGAUCTT against Vstm5, the z-score is -1.65.
For the sequence GGAUUACAAGACCAUAGAUTT against Clec2g, the z-score is -0.75.
Take CCCAAGAUGGUAGCAGACATT against Tbxas1: the z-score is -0.00814.
With GGCACUGAUAAGAAGUACCTT against Dnah1 the figure was 0.772; with GCUGUGCAGCCACAAGUGATT against Gpr142, 8.63 (active); with GACCAACCCUCACUAAGCUTT against Tcstv3, -0.364.
Under GGUUAUUACGUAGUUGGUATT against Cd46 stands 0.683.
Turning to GCAACUGAACCUUCUGCUATT against Morn2, the z-score is -1.7.
With GCUACCAGGAUAGCGAAACTT against P2rx2 the figure was 0.826; with CACUGAACAGAUCAGAGCATT against Fam189b, -2.44 (active).
As for GACAGUGAAGGCUUGCCAUTT against 1700019M22Rik, the z-score is -0.45.
With GGAGUUUCUUCAGUUCCUUTT against Dld the figure was 0.87.
Under GGCUUUAAGAAUGUAUCGCTT against Dpp3 stands -0.751; under GGAAACGUGGGCAUGAUCATT against Olfr944, -0.239; under CCUCUUAGCUAGAUCUUACTT against Smu1, -2.41 (active).
With CCAAACAGGCUUUUUUCCUTT against Snx31 the figure was -0.712; with GGGCAUUAAGACAAAGAGUTT against Fam3c, 0.769; with GGUGAAAAUCAAGCUGAAUTT against Smarca2, 1.36.
Turning to GCCCAGAAUAGACAAACCGTT against Wfdc15b, the z-score was -1.95.
Take GGGAUGCUUUGUUGCUGUUTT against Olfr836: the z-score is 0.296.
As to CGGAGUCAUACUUUUUCGATT against Trim12c, the z-score was 0.0182.
Under GGAGAGGAACAGGAACAGATT against Ankrd9 stands 0.557; under GUUGAACAAUCUUGUCCUGTT against Rps25, 0.518; under GCAAAGGUUCUAGUUGAUATT against Cct2, -0.585.
Regarding “GGAGUGUUGGGAGCAGGAATT against Tnni1”, the z-score was 2.71 (active).
With GGGACAAAAACACAUGUACTT against Kif5c the figure was 0.773; with GGCAGCUGAAAGAAGAUCUTT against Dffa, 3.21 (active); with GCUGAAAACUAGUCAGUCCTT against Epn3, -1.07.
Under GCUCUCUAUAGGAUAAUGGTT against Vwa5b2 stands -1.86; under CCUCACCCUUUCCAAAAAATT against Polr2f, -1.03.
Under GGUGGUCCAGACCAAGUACTT against Pfdn5 stands -1.02; under GGCUGAACAAGAGAAACCATT against Ppdpf, -2.49 (active).
As for CGAAACUCCCAUUGUUAAUTT against Zfp521, the z-score was 1.29.
In the case of GGAGAAGGAUGAAGACGGATT against Map1lc3a, the z-score is 0.397.
In the case of GGAUACAGCAGUACAAAUGTT against Ces2c, the z-score is -0.135.
Regarding GGAUCCUUCGCUUUUAUCGTT against Nox1, the z-score is -0.343.
Consider GGAAACUUUCUAAAUGCUGTT against Pja1, for which the z-score was -0.0964.
For the sequence GGUGGUCACUAAGAAGUUCTT against Prps1l1, the z-score is 2.48 (active).
Under GCUCUAUAUCCAGGAAACUTT against Krtap6-2 stands 0.0521.
Under GCACUGAACUUUGUCGAUUTT against Fam122a stands 0.325; under GGAAUAUUUUGCUUGUGUGTT against Dnmt3a, -0.925; under GGUGGACAAGACUAAAACATT against Podxl, -0.253.
With GCAGGAGUAUUGCCAAGGATT against Csf1 the figure was -0.404.
In the case of GGCAGAUUACUCUGAAUGATT against Prdx4, the z-score was 0.326.
On to CGCAGACAGAGACAACCUGTT against Casp6, for which the z-score is -0.73.
With GGAUGCAAUCGACAUGGAGTT against Atp5pb the figure was 2.71 (active).
With GGGACGUGCAAUUGUCUGATT against Mfsd6 the figure was 0.0857; with GGAGUGAUAGUCAUCAAUGTT against Olfr357, -0.464.
Under GGCUCACAAUUGCUGUGUATT against Psg23 stands -0.566; under “GCUCAAGAGUCUAACUCCCTT against Serinc4”, 0.558.
As to GGAACAGGUGAUCCGCUACTT against Lzts2, the z-score is 1.26.
Under GGUGGUUAGAUCUUACGCUTT against Tmem184a stands 4.37 (active); under GAAGUUCAAUGGAGAAGACTT against Arl2, -0.825; under GGAGCGCGUGAAACUGUCUTT against Fbxw4, -0.752.
With GCAAGGACUCUCAUGGUUGTT against Zfand1 the figure was -0.0357.
With UGGGAAGGUGCUCACUGAGTT against Dnph1 the figure was -2.53 (active); with GGAGGUAACAACAACAGAATT against BC028528, 0.7.
As for GCAACAACGAGUCAUGGCUTT against Plcd1, the z-score was -0.502.
In the case of CGCAGGACGAUUAUGACGUTT against Pcdhb12, the z-score is 0.753.
With GGCUUCAAGGACUUUACAATT against Mefv the figure was 1.62; with GGAGUGGCCAUUAAAUUUATT against Slc17a8, 2.75 (active); with GGAGAGAAAGAACUGGAAATT against Fam78a, 0.357.
Consider UAAAAAUGAGCCGGGCAAUTT against Ms4a5, for which the z-score is 1.42.
As to CCCAGACCAUACUACGGAUTT against Calb2, the z-score was -1.25.
On to CCUAAAGGUUCCCAACAGUTT against Serpinb3d, for which the z-score was -0.517.
With AACCAUGAUGCUUACGUUUTT against S100a10 the figure was 0.285.
With GGAAAAUGUCCCACUUUUATT against Olfr70 the figure was -0.926; with GCUUCUAACUCUGUGAGGGTT against Defb29, -2.8 (active).
As to GGAUGGGUCAAUGUUCUACTT against V1rb6, the z-score was 0.232.
Take CCUCCAGGAUUAUCGUGAUTT against Dnajc6: the z-score is -1.22.
With GGAAGUUCCACGUUAUUGUTT against Eif2b2 the figure was -1.3; with GGCACUUUCCCUAUAUUGUTT against Col26a1, -1.57.
With GCCACUUCCUGGAUAAGGATT against Ftl2-ps the figure was -2.88 (active); with CCUGUGUUUCAGUUUGGUATT against Clptm1l, 0.549.
With CCUGUUAAACAGGACUAGUTT against Tmem263 the figure was -1.51; with CCAACUAAUCCCAUAUUCCTT against Tmem43, 0.0511.
As to CGGUUUCACGAAUUCCUCCTT against Scaper, the z-score is -2.16 (active).
In the case of “GCUAGACCCAUAAUAAAACTT against Synpo2l”, the z-score is -0.851.
Consider GGACCUAAGCAUUUUACAUTT against Traf2, for which the z-score is -0.143.
Take GGAACCCUUUUCAAAAGAGTT against Bclaf3: the z-score was 0.112.
With GGUGUAUAGCUGUUGUGGGTT against Dennd2d the figure was -1.41; with GCAUUGAGAUGAGAGCCUATT against Uroc1, -0.167.
As to GCCCUACCAAAGACACUAGTT against Lrch4, the z-score was -2.31 (active).
Under GGGACAUGAGUAACUGAUGTT against Dhx8 stands -0.908; under GGUUAUUUCUGAAAUGUGCTT against Fbxl4, -1.3; under GGACUAUGGCUCAGCACUCTT against Ttyh1, -0.394.
As to GGAUGAGAAUAUUGAAAGATT against 4932415M13Rik, the z-score was -0.225.
Under CAGUUUUUGGUCUCUAUCUTT against Olfr113 stands 2.27 (active); under GGUCGACUUAAGAUAAUAATT against Itgb6, -0.294.
With GCUCAAAUGUUCUAAAAGCTT against Acmsd the figure was -0.332.
Under GGAGAUCCUCAAGGAGCAGTT against Park7 stands 2.02 (active); under GGCCUAUCAGAUAAAGAAGTT against Vps37b, -1.04.
On to GAUUCCAAGACAUUAAACATT against Fxn, for which the z-score is 0.485.
Under CCACUAUUAAACUUCUCAATT against Pex3 stands 0.32; under GCUAGUGACUUUGAGAUUGTT against Msh5, -0.75; under GGACCUAUUACCUCAAUGATT against Spatc1l, -2.59 (active).
As for GGAACUUGGCCUACUUAUGTT against C130071C03Rik, the z-score was 0.718.
Under “GGCAUCAAUAGGAAGAUGCTT against Rgs19” stands 0.182.
Regarding GGUGAUUCGUCAGAAGCUGTT against Gpr84, the z-score was -0.61.
For CGACUAUCAGCAGCUGAAGTT against Igf1r, the z-score was 5.27 (active).
For GGAAACCUGCAUCCUAUGATT against Olfr195, the z-score was -0.196.
In the case of GGAUAUACAUGGUCUGUUUTT against Naip5, the z-score is 0.318.
On to GGCCAAUCCACGAAAGCAUTT against Strip1, for which the z-score is -0.958.
Under CCCUAUUUGACAAAUUCCUTT against Cdo1 stands 0.245.
